# Laboratory results published in ChEMBL document CHEMBL3433997, “St. Jude Leishmania screening dataset” (2016).
# Legend:
# Format in all cases: functional
# [1] = biological target: Solute carrier family 2, facilitated glucose transporter member 1 (Homo sapiens) (UniProt P11166); test: ST_JUDE_LEISH: Cytotoxicity at 2uM final concentration against transgenic Leishmania Mexicana promastigotes LmGLUT1 that are glucose transport deficient and complemented with the human glucose transporter GLUT1. Activity is measured by DNA content using SYBR green in vitro
# [2] = biological target: Hexose transporter 1 (Plasmodium falciparum) (UniProt O97467); test: ST_JUDE_LEISH: Cytotoxicity at 2uM final concentration against transgenic Leishmania Mexicana promastigotes LmPfHT that are glucose transport deficient and complemented with the Plasmodium falciparum hexose transporter. Activity is measured by DNA content using SYBR green in vitro
# [3] = biological target: Glucose transporter (Leishmania mexicana) (UniProt O61059); test: ST_JUDE_LEISH: Cytotoxicity at 2uM final concentration against transgenic Leishmania Mexicana promastigotes LmGT2 that are glucose transport deficient and complemented with the L. Mexicana glucose transporter 2. Activity is measured by DNA content using SYBR green in vitro
# Sequence of Solute carrier family 2, facilitated glucose transporter member 1 (Homo sapiens) (P11166 whole entry): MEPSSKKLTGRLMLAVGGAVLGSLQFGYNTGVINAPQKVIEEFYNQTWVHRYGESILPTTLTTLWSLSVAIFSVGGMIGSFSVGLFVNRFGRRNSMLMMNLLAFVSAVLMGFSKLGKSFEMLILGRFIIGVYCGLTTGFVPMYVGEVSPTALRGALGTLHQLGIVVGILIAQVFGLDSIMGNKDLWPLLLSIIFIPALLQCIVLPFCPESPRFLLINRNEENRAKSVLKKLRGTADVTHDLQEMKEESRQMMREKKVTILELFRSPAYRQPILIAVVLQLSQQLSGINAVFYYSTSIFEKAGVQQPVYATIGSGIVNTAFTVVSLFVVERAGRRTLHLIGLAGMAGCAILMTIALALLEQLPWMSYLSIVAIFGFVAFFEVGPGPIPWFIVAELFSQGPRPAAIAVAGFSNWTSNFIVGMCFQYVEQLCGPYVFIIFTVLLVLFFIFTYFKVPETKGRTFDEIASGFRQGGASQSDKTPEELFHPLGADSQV
SMILES,inhibition [1] [%],inhibition [2] [%],inhibition [3] [%]
CC(C)[C@H](NC(=O)c1ccc(O)c(-c2ccc(Cl)c(Cl)c2)c1)C(=O)NCCN1CCCCC1,-0.08,1.9,-1.44
Cc1ccc(C2CCN(CCCCNC(=O)c3ccc(NC(=O)c4ccc(Cl)cc4)cc3)CC2)c(C)c1,-0.93,-0.75,-0.85
COc1ccc(C(=O)CCC(=O)N(Cc2ccc(-c3ccc(CNCCc4ccc(S(C)(=O)=O)cc4)cn3)cc2)C2CC3CCC2C3)cc1F (stereo not given),12.7,9.69,8.16
COc1ccccc1N1CCN(CCCCNC(=O)c2ccc(NC(=O)c3ccc(OC(F)(F)F)cc3)cc2)CC1,1.23,-0.16,1.25
CC(C)(C)CC(C)(C)c1ccc(O)c(C(=O)Nc2ccc([N+](=O)[O-])cc2)c1,1.13,1.55,0.23
COc1ccc(CCN(C)CCCOc2ccc(NC(=O)COc3cccc4sc5ccccc5c(=O)c34)cc2)cc1OC,-2.54,-2.87,-0.2
COc1cccc2c(N/N=C/c3ccc([N+](=O)[O-])cc3)ccnc12,11.3,6.04,1.25
COc1cc(CCNc2nc(NCc3ccccc3-c3ccccc3)nc(N3CCC(N)CC3)n2)ccc1O,4.17,0.92,2.4
O=C(CCn1c2ccccc2c2ccccc21)NN=Cc1ccco1,7.25,5.11,4.19
CCNC(=O)Nc1ccc(N(C)c2ccnc(NC3CC3)n2)cc1,5.12,3.87,5.35
CC(C)C[C@@H](C(=O)Nc1ccc(Cc2ccc(NC(=O)[C@H](CC(C)C)N(C)C(=O)OC(C)(C)C)cc2)cc1)N(C)C(=O)OC(C)(C)C,0.03,-1.12,-0.46
O=S(=O)(NCCN1CCCC1)c1ccc(-c2ccc(CN3Cc4ccccc4C3)cc2)s1,-0.63,-0.5,-2.59
O=C(Nc1cccc(CN2CCCN(CCc3ccccc3)CC2)c1)c1cc2ccccc2s1,-1.04,-1.82,1.52
COc1cc(NC(=O)/C=C/c2ccccc2Cl)cc(OCCN2CCC(O)(c3ccccc3)CC2)c1,6.07,3.45,4.61
CC(C)c1ccc(NS(=O)(=O)c2cccc(C(=O)NC3CCN(CC4CCCCC4)CC3)c2)cc1,3.07,1.15,1.74
Nc1c2c(nc3ccc(Oc4ccc(Br)cc4Br)cc13)CCCC2,81.2,84.6,57.4
CCCc1cc(OC)c(CC2c3cccc(O)c3CCN2C)cc1OC (stereo not given),0.68,0.4,-0.12
O=C(NC1CC1)C1CCN(Cc2cc3ccccc3n2Cc2ccc(Cl)cc2)CC1,-2.52,-1.61,-1.79
O=C1COC2(CN1CC1CCN(Cc3ccc(O)c(Cl)c3)C1)c1ccccc1-c1ccccc12 (stereo not given),-0.03,-0.11,-0.34
OC1CCCN(Cc2ccc(-c3ccc(-c4nc5cc(F)ccc5[nH]4)s3)cc2)C1 (stereo not given),3.05,2.51,1.76
COc1cc2nc(C)nc(Nc3ccc(Oc4ccccc4)cc3)c2cc1OC,-2.63,2.09,-1.95
CCOc1cc2c(cc1OCC)C(c1ccc(O)c(Cl)c1)NCC2 (stereo not given),11.9,13.1,10.3
O=C(/C=C/c1ccc(Cl)cc1Cl)NCCCCCN1CCC(c2c[nH]c3ccccc23)CC1,-2.21,0.6,1.57
O=C(COc1cnc2ccccc2n1)Nc1ccccc1Sc1ccc(Cl)cc1,4.91,3.31,3.2

SMILES,inhibition [1] [%],inhibition [2] [%],inhibition [3] [%]
COc1cc(C(=O)N2CCOC(CCN3CCC(Cc4ccc(F)cc4)CC3)(c3ccc(Cl)c(Cl)c3)C2)cc(OC)c1OC (stereo not given),5.79,7.29,2.49
Nc1ncnc2nc(-c3ccc(F)cc3)cc(-c3ccc(NC(=O)c4ccccc4)cc3)c12,4.74,2.67,2.02
COc1ccc2ncc(C#N)c(CCN3CCC(NCc4cnc5c(c4)OCCO5)CC3)c2n1,11.4,15.9,6.56
COCCNCc1ccc(-c2ccc3c(Nc4ccc(Cl)cc4F)ccnc3c2)o1,2.75,2.3,4.33
CCC(=O)Nc1nnc(Cc2ccc(OC)c(OC)c2)s1,9.1,10.1,6.69
COc1ccc(C2CCN(CCCCNC(=O)c3ccc(NC(=O)c4ccc(Cl)cc4)cc3)CC2)cc1Cl,-0.02,0.63,4.45
CCOC(=O)CCc1cc(F)c(F)c(OC[C@H](O)CNC(C)(C)C(O)c2ccc3ccccc3c2)c1 (stereo not given in full),0.06,0.61,0.21
O=C(Nc1ccc(Cl)cc1F)N[C@H]1CCN(CCCCCNC(=O)C2CC2c2ccc(Cl)c(Cl)c2)C1 (stereo not given in full),8.35,8.26,8.63
CC(C)N1CCC(N(Cc2ccc(-c3ccc(C(F)(F)F)cc3)cc2)C(=O)Cn2c(CCc3cccc(F)c3F)cc(=O)c3cn(C)nc32)CC1,10.3,8.4,13
CN(Cc1cccc(O)c1)C1CCN(c2cc(NC(=O)c3ccc(F)cc3)ccn2)C1 (stereo not given),1.94,2.9,3.61
CCc1ccc(S(=O)(=O)Nc2cccc(CCN3CCC(N4CCCCC4)CC3)c2)cc1,1.95,1.48,-0.34
O=S(=O)(NCCN1CCCC1)c1ccc(-c2ccc(CNCc3ccc(F)cc3)cc2)cc1F,5.72,5.82,3.28
CN(C)CCOc1cc(O)c2c(c1)OC(C)(C)C=C2c1cccs1,-0.97,-1.11,-0.34
CCN(CC)CCN(Cc1ccc(-c2ccc(C(F)(F)F)cc2)cc1)C(=O)Cn1c(CCc2cccc(F)c2F)cc(=O)c(C)c1C,11.5,8.35,3.62
COc1ccc(CCn2c(=N)c(C(=O)NCc3ccccc3)cc3c(=O)n4ccccc4nc32)cc1,12.9,12.8,8.6
Cc1cnc(C(=O)Nc2cccc(-c3ccc(-c4nc5cc(F)ccc5[nH]4)cc3)c2)cn1,12.2,10,8.63
c1ccc(-c2cccnn2)cc1,1.25,1.26,1.72
Cc1c(C)n(C2CCCCC2)c2ncnc(OC3CCN(CC(=O)N4CCCC4)CC3)c12,1.06,3.02,1.38
CCNc1cc(C(=O)N[C@@H](Cc2ccccc2)[C@H](O)CNC(C)(C)c2cccc(OC)c2)cc(N2CCCC2=O)c1,0.14,1.76,-0.62
COc1cccc(NC(=O)Cn2c(C)c(C#N)c3ccccc32)c1,3.53,5,3.36
Cc1cc(-c2cccc3c(C(=O)N4CCc5cc6nccc(N7CCN8CCC[C@H]8C7)c6cc54)cccc23)cc(C)n1,1.99,-1.7,2.83
Cc1cccc2nc(-c3cccc(-c4ccc(C(=O)N5CCCCC5C(C)O)cc4)c3)[nH]c12 (stereo not given),4.05,4.66,5.64
CNCCNCc1ccc(-c2ccc(-c3nc4cccc(C)c4[nH]3)cc2)cc1,5.52,4.65,4.77
Cc1ccc(Nc2ccnc(Nc3ccc(C)c(F)c3)n2)cc1O,9.14,12.6,3.98

SMILES,inhibition [1] [%],inhibition [2] [%],inhibition [3] [%]
C[C@@H]([C@@H](CCCc1ccc(Cl)cc1)C(=O)N[C@H](C(=O)Nc1cccnc1)C(C)(C)C)N(O)C=O,1.13,0.19,1.52
COc1ccc2ncc(F)c(CCN3CCC[C@H](CNCc4ccc5c(n4)NC(=O)CS5)C3)c2n1,5.76,5.3,0.75
COc1ccc2[nH]c(-c3ccccc3)cc(=NN=Cc3ccncc3)c2c1,3.48,3.17,5.54
CCCCCCCC(=O)N[C@@H](Cc1ccccc1)C(=O)N[C@H](C(=O)O)C(C)C,2.54,1.23,2.59
N#Cc1cc([N+](=O)[O-])ccc1-n1nc(-c2cccc(Cl)c2)n(CC2CCCO2)c1=S (stereo not given),2.07,1.3,-4.52
CC(C)C[C@H](NC(=O)c1cc2ccccc2s1)C(=O)N[C@H]1CCN(Cc2ccc(OCCCN(C)C)c(Cl)c2)C1,3.21,2.95,1.32
O=C(NCC1CCC(C(=O)O)CC1)c1ccc(/C=C/C(=O)N2CCc3ccccc3C2c2ccc3c(c2)OCO3)cc1 (stereo not given),-0.02,1.62,0.31
Cc1ccc(/C=C/C(=O)NC2CCC(N3CCC(c4ccccc4C)CC3)CC2)cc1C (stereo not given),4.77,4.56,1.93
COc1ccc(CNCc2ccccc2)cc1-c1ccc(S(=O)(=O)NCCN2CCCC2)s1,1.43,2.19,4.5
COc1ccc(-c2cc(C(=O)Nc3ccc(CCCN(C)Cc4ccc(OC)c(OC)c4)cc3)c3ccccc3n2)cc1,13.6,2.41,1.44
O=C(Cc1ccc(-c2ccccc2)cc1)N[C@H]1CCN(Cc2ccc(OCCCN3CCCCC3)cc2)C1,18.6,17.2,8.12
CC1(C)CCC(=Cc2ccc(Cl)cc2)CC1(O)Cn1ccnc1 (stereo not given),11.7,6.85,3.82
COc1ccc(CN2CCC(CNC(C)c3cccc4ccccc34)CC2)cc1 (stereo not given),7.32,12.7,5.96
O=C(/C=C/c1ccc(Cl)c(Cl)c1)NCCCCCN1CCCN(C(=S)Nc2ccc(Cl)cc2)CC1,1.38,1.56,1.57
CCOc1c(Cl)cc(Cl)cc1CNCCCNc1nc2ccccc2[nH]1,1.3,6.95,4.33
CCCCC1(c2ccc(F)cc2)NC(=O)N(CC(=O)c2cc(C)n(Cc3ccco3)c2C)C1=O (stereo not given),-0.18,0.18,-0.26
CC1CN(Cc2ccc(C#N)cc2)CCN1c1ccc(NC(=O)c2cccs2)cc1 (stereo not given),8.47,8.63,8.98
COc1cc(Cc2cnc(N)nc2N)ccc1OCc1ccc(F)c(F)c1,3.03,5.38,4.59
COc1ccc(Nc2nccc(NCCNC(=O)c3cc4ccccc4s3)n2)cc1,5.11,3.59,-0.64
CCN(C(=O)CSc1cc(C)c2cc(C)cc(C)c2n1)C1CCS(=O)(=O)C1 (stereo not given),0.63,0.78,-0.42
CC(C)NCc1ccc(-c2ccc(NC(=O)c3cccc(Cl)c3)cc2)cc1,-2.83,-1.18,-3.53
O=c1cc(NC[C@H]2CCC[C@@H]2NC2CCCc3c2[nH]c2ccccc32)[nH]c2ccccc12 (stereo not given in full),0.74,-1.31,5.67
